Assay outcomes deposited in PubChem by several laboratories.
GLD-1 TGE inh = GLD-1-TGE RNA interaction inhibition (C. elegans). purified GLD-1 + fluorescein TGE RNA, fluorescence polarization. inhibition, % at 5.96 µM. 320,000 compounds, 0.44% hits;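 active = percent inhibition above a per-plate cutoff, the plate mean of test compounds plus 3 SD, cut at about 30% in these data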;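 note: 0% = DMSO wells with GLD-1 and probe and 100% = wells lacking GLD-1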
Target sequence (Q17339 whole entry, looked up): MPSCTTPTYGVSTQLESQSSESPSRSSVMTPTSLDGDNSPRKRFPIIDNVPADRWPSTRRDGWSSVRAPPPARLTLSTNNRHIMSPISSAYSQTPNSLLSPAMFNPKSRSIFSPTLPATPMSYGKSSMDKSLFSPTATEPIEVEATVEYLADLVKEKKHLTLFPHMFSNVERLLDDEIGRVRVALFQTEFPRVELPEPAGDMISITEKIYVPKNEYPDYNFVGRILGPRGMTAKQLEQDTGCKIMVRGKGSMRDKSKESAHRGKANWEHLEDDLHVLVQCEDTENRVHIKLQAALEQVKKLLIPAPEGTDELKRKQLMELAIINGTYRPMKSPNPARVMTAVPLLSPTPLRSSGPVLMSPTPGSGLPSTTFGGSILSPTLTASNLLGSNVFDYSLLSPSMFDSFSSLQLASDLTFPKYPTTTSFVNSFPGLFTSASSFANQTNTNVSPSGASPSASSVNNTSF
Mcl1-Noxa inh = Mcl-1/Noxa interaction inhibition; Q07820; TR-FRET Mcl-1/Noxa peptide binding, 2 h; inhibition, % at 21.7 µM; 220,000 compounds, 1.5% hits; AID 1022;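 active = compounds that cut the protein-peptide binding signal by more than 50% relative to plate controls in a single-dose test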;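 note: His-tagged Mcl-1 with rhodamine Noxa BH3 peptide and terbium anti-His antibody; 0% = Mcl-1 plus Noxa peptide wells and 100% = peptide-only wells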
Mcl1 Bid PPI = Mcl-1/Bid interaction inhibition. 220,000 compounds, 0.97% hits. inhibition, % at 21.7 µM. TR-FRET Mcl-1/Bid-Dy647 peptide binding, 1536-well. Q07820;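 active = compounds that cut the binding signal by more than half at the single screening dose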;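 note: His-tagged Mcl-1 with europium anti-His antibody binding Bid BH3 peptide; 0% = Mcl-1 plus peptide wells and 100% = peptide-only wells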
MCL1 BIM primary = disrupts human MCL1 binding to BIM-BH3 peptide; GST-MCL1 / FITC-Bim-BH3 fluorescence polarization; inhibition, % at 10.9 µM; 320,000 compounds, 0.68% hits; Q07820;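 active = inhibition above the mean inhibition of all tested compounds plus 3 SD, set per campaign, cut at about 40% in these data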;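 note: 0% = DMSO wells and 100% = unlabeled Bim-BH3 peptide control; higher means more loss of mP so more displacement of Bim peptide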
BCLXL inh = Bcl-xL (human) inhibition | Q07817 | GST-Bcl-xL / FITC-Bim BH3 peptide fluorescence polarization | inhibition, % at 10.9 µM | 320,000 compounds, 0.7% hits;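 active = inhibition above the mean of all tested compounds plus 3 SD, cutoff set per campaign, cut at about 30% in these data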;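 note: 0% = DMSO wells and 100% = unlabeled Bim-BH3 peptide competitor; inhibitors lower millipolarization by displacing the labeled peptide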
Bim-Mcl-1 = human Bim-Mcl-1 interaction inhibition; Bead-based flow cytometry, Bim peptide-Mcl-1 binding; inhibition, % at 10 µM; 190,000 compounds, 0.1% hits; AID 1009; in the data active = inhibition above about 40%;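 note: 0% = no compound tracer wells and 100% = peptide blocker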
* marks the source's active call; other numbers are inactive results; . = no result given. Hits are enriched below; roughly 2.3% of the tested compounds scored in any of these assays.

SMILES | GLD-1 TGE inh | Mcl1-Noxa inh | Mcl1 Bid PPI | MCL1 BIM primary | BCLXL inh | Bim-Mcl-1
COc1ccc(/C=N\NC(=O)c2sccc2C)cc1Cn1nc(C)cc1C | 1 | . | . | 2 | 2 | .
Cn1cc(C(=O)N/N=C/c2c(O)ccc3ccccc23)ccc1=O | -75 | 58* | -86 | -2 | 4 | -2
CCOc1ccc(-c2csc(/C(C#N)=C\c3ccc(O)c([N+](=O)[O-])c3)n2)cc1 | -1 | 56* | -23 | -2 | -2 | -3
CCNc1nc(NCc2ccccc2)nc(SCC(N)=O)n1 | -3 | 0 | -26 | 4 | 6 | -1
O=C(c1ccco1)N1CCN(C(=O)c2cc(-c3ccccn3)nc3ccc(Cl)cc23)CC1 | 9 | 64* | -6 | 37 | 40* | 0
O=C(/C=C/c1ccco1)NC(=S)Nc1ccc(O)c(-c2nc3ccccc3s2)c1 | 5 | 52* | 59* | 15 | 6 | -6
CCN(CC)C(=O)C1=C(C)NC(=O)NC1c1c(F)cccc1Cl (centres undefined) | 5 | 13 | -11 | -1 | -4 | -3
NC(=O)c1ccccc1OCC(=O)N1CCC(Cc2ccccc2)CC1 | 2 | . | . | 1 | 5 | .
CC(OC(=O)c1ccccc1C(=O)N(C)c1ccccc1)C(=O)Nc1ccccc1[N+](=O)[O-] (centres undefined) | 4 | . | . | -9 | 1 | .
N#CC1=C2SCC(O)(c3ccccc3)N2C(=O)CC1c1ccccc1F (centres undefined) | 6 | 9 | 16 | 2 | 7 | 2
Oc1ccc(/C=N/Nc2ccnc3cc(Cl)ccc23)c(O)c1 | -43 | 88* | 57* | 16 | 0 | .
NNC(=O)c1oc2nc(-c3ccco3)cc(-c3ccco3)c2c1N | -7 | 62* | -105 | -44 | -40 | .
CCOc1cc(/C=N/Nc2nc(-c3cccs3)c(NC(C)=O)s2)ccc1O | -8 | 101* | -81 | 4 | 2 | .
O=[N+]([O-])c1cc([N+](=O)[O-])c2cccnc2c1Oc1ccccc1O | 6 | 92* | -59 | 18 | 11 | 0
COc1ccc2c(c1OC)C(=O)N1C(C(=O)O)Cc3c([nH]c4ccccc34)C21 (centres undefined) | 21 | 7 | -2 | 47* | 48* | -2
COc1cc(/C=C2\SC(=Nc3ccc(O)cc3)NC2=O)cc(OC)c1O | -49 | 62* | -31 | 21 | 10 | 0
CCN1CCCc2cc(CN(CCN3CCOCC3)C(=S)Nc3cc(F)cc(F)c3)ccc21 | 5 | 60* | -100 | 6 | 11 | -1
Cc1ccc(CNC(=O)Cc2ccc(-n3cccc3)cc2)cc1 | 1 | 16 | -13 | -6 | 2 | -2
Cc1ccc(C)c(NC(=O)CC2Oc3ccccc3NC2=O)c1 (centres undefined) | 4 | . | . | 5 | 1 | .
COC(=O)C(CC(C)C)NC(=O)c1ccc(F)cc1 (centres undefined) | -5 | -8 | 98* | 1 | 8 | -2
CC(Sc1ccc2nnc(-c3ccc(F)cc3)n2n1)C(=O)O (centres undefined) | 3 | 10 | -26 | -5 | 0 | -5
N#C/C(=C/c1ccc(-c2ccc(S(N)(=O)=O)cc2)o1)c1nc2ccccc2s1 | -47 | 21 | 53* | 15 | 45* | -23
CN(C)NC1CCS(=O)(=O)C1 (centres undefined) | 3 | 52* | -9 | 3 | 3 | -1
Cc1ccc(S(=O)(=O)NCC(=O)N(CC2CCCO2)C(C(=O)NCC2CCCO2)C(C)C)cc1 (centres undefined) | 10 | . | . | -3 | -1 | .
COc1cccc2c(=O)c(C(=O)O)c[nH]c12 | 8 | -76 | 14 | 6 | 6 | -2
SMILES | GLD-1 TGE inh | Mcl1-Noxa inh | Mcl1 Bid PPI | MCL1 BIM primary | BCLXL inh | Bim-Mcl-1
O=C(CSCc1ccccc1)Nc1cccc(C(=O)Nc2ccccc2C(=O)O)c1 | 5 | 9 | -12 | 1 | 5 | 0
CCOC(=O)c1c(NC(=O)CSc2nnc(C)s2)sc2c1CCN(C)C2 | -115 | 68* | 18 | -27 | -14 | 0
N#Cc1c(-c2ccc(F)cc2)cc(-c2cccnc2)nc1N | -1 | -122 | 7 | 4 | 0 | -2
CCNc1ccccc(-c2ccc3ccccc3n2)c1=O | 13 | 43 | -44 | 27 | 22 | 0
O=C(NCc1ccncc1)C(=O)Nc1nc(C23CC4CC(CC(C4)C2)C3)cs1 | 3 | -78 | -33 | 9 | -2 | -4
COc1ccc(CCNC(=O)C2(C)CCC(=O)N2CCC(C)C)cc1OC (centres undefined) | 1 | 3 | 59* | 2 | 3 | -3
COc1ccc2nc(C)cc(SCC(=O)N/N=C/c3c(OC)ccc4ccccc34)c2c1 | -1 | 3 | 64* | -6 | 3 | -12
COc1ccccc1CNC(=O)CSc1ccsc1[N+](=O)[O-] | 9 | 27 | -8 | 29 | 11 | -6
Nc1cc(C(=O)OCC(=O)NCCCc2ccccc2)ccc1Cl | -4 | . | . | 7 | 3 | .
O=C(NNC(=O)c1ccccc1F)c1ccc(Cl)c(S(=O)(=O)N2CCOCC2)c1 | 0 | . | . | -2 | 5 | .
COc1ccc(C(=O)Nc2cccc(C)c2)cc1S(=O)(=O)N1CCOCC1 | -3 | 3 | 76* | 0 | -1 | 0
CC1(OC(=O)c2cccs2)C(=O)C=C2C=C(c3ccsc3)OC=C2C1=O (centres undefined) | 17 | . | . | 27 | 13 | .
COc1ccccc1C(=O)NC(=O)COC(=O)c1cccc(OC(F)F)c1 | 3 | . | . | -14 | -3 | .
O=C(NCc1ccccc1)C(=O)Nc1nc(C23CC4CC(CC(C4)C2)C3)cs1 | -6 | -56 | -49 | 6 | -1 | 83*
Clc1nc(-c2cccnc2)nc2scc(-c3ccccc3)c12 | 2 | -5 | 5 | 2 | 8 | -4
CCN(CCO)c1ccc(-n2c(N)c(C(=O)OC)c3nc4ccccc4nc32)cc1 | 0 | 52* | 6 | 5 | 5 | -2
COc1ccc2[nH]c3nc(SCC(=O)NNC(=O)c4ccc(OC)c(OC)c4)nnc3c2c1 | 0 | -7 | -16 | 14 | 3 | 0
O=C(CN1CCN(S(=O)(=O)c2ccccc2)CC1)NCCc1ccccc1 | 4 | . | . | 4 | 7 | .
O=C(N=Nc1c(O)[nH]c2ccc(Br)cc12)c1cc(-c2cccs2)nc2ccccc12 | . | 68* | 75* | . | . | -2
N#CC(C#N)=C1C=CC=CN1/C(=C\c1ccccc1Cl)C(=O)c1ccccc1 | 26 | 64* | 13 | 43* | 51* | 25
Cn1nc(SCC(=O)O)sc1=S | 6 | -13 | 64* | 0 | 1 | -1
Cc1cccc(C)c1-n1cccc1/C=C1\SC(=S)N(c2cccc(C(=O)O)c2)C1=O | -14 | 51* | 52* | 1 | 14 | 16
COc1cc(OC)cc(C(=O)N2CCN(Cc3ccccc3C(F)(F)F)CC2)c1 | 4 | 39 | 67* | 10 | 14 | -2
Cc1nn(-c2ccccc2)c(Cl)c1C(=O)NNC(=O)c1ccccc1O | 1 | . | . | 11 | 0 | .
CCOC(=O)Cn1c(=O)oc2cc(S(=O)(=O)Nc3cc(OCC)ccc3OCC)ccc21 | -9 | 7 | -73 | -6 | -3 | -3
